Experimental data reported in PubChem BioAssay (Tox21).
“And” between values parts separate entries of the source, which are not always exact repeats. Equal entries are not always repeated. Records with an inconclusive call do not appear. Where a structure was tested more than once in an assay, its records may differ in their call. The source made the active and inactive calls. Calls follow the shape of the dose curve; as a rule, active = well fitted curve in the direction sought with a large enough effect in the repeat runs; inconclusive = weak or mixed curves; inactive = no such curve, though single readings can be large; an effect the other way counts as inactive or inconclusive.

Key:
[1] = Caspase-3/7 induction in CHO-K1 cells by small molecules, qHTS cell viability counter screen (AID 1346979); also: nearly all actives have a fitted effect of over 35% in size; also: potency is read from the fitted curve at half-maximal effect
Summary of the method: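 Wild-type CHO-K1 cells were seeded at 1,500 per well, rested 5hr at 37 C, then exposed to compounds in DMSO. After 16hr, CellTiter-Fluor reagent was added and fluorescence read 1hr later as the viability measure.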

[2] = Caspase-3/7 induction in CHO-K1 cells by small molecules, qHTS assay (AID 1346980); also: nearly all actives have a fitted effect of over 15% in size; also: potency is read from the fitted curve at half-maximal effect
Summary of the method: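 Wild-type cells were seeded at 1,500 per well and settled 5 hr at 37 C, 5% CO2, then exposed to DMSO-dissolved compounds for 17 hr. Caspase-Glo 3/7 reagent was added, and luminescence was read after 30min at room temperature.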

[3] = Caspase-3/7 induction in HepG2 cells by small molecules, qHTS cell viability counter screen (AID 1346981); also: nearly all actives have a fitted effect of over 30% in size; also: potency is read from the fitted curve at half-maximal effect
Summary of the method: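 After a 5-hr attachment period at 37 C and 5% CO2, wild-type HepG2 cells received compounds in DMSO. Sixteen hours later CellTiter-Fluor was dispensed and the fluorescent signal quantified after a further hour.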

[4] = molecular target: Nuclear receptor subfamily 1 group I member 2 (Homo sapiens) (UniProt O75469); experiment: Human pregnane X receptor (PXR) small molecule agonists, qHTS assay (AID 1346982); also: nearly all actives have a fitted effect of over 35% in size; also: potency is read from the fitted curve at half-maximal effect
Summary of the method: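 Tox21 qHTS; PXR-Luc HepG2; compounds pinned from DMSO; 24 hr, 37 C; ONE-Glo luciferase detection, 30 min room temperature.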

[5] = molecular target: Cytochrome P450 2D6 (Homo sapiens) (UniProt P10635); experiment: Cytochrome P450 Family 2 Subfamily D Member 6 (CYP2D6) small molecule antagonists: luciferase reporter qHTS assay (AID 1671196); also: nearly all actives have a fitted effect of over 50% in size; also: potency is read from the fitted curve at half-maximal effect; as to activity change, negative = inhibition: series mostly up to about 120 µM
Summary of the method: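 Room-temperature luminescent CYP2D6 activity assay: compound preincubated 10 min with enzyme–substrate mix, NADPH-initiated reaction 1 h, detection reagent 20 min before reading.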

[6] = molecular target: Cytochrome P450 2C19 (Homo sapiens) (UniProt P33261); experiment: Cytochrome P450 Family 2 Subfamily C Member 19 (CYP2C19) small molecule antagonists: luciferase reporter qHTS assay (AID 1671197); also: nearly all actives have a fitted effect of over 65% in size; also: potency is read from the fitted curve at half-maximal effect; as to activity change, negative = inhibition: series mostly up to about 120 µM
Summary of the method: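 Inhibition of CYP2C19 was scored from loss of luminescence in a P450-Glo proluciferin substrate assay, NADPH-started and run 1 h at 37C, with ketoconazole as positive control.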

[7] = molecular target: Cytochrome P450 2C9 (Homo sapiens) (UniProt P11712); experiment: Cytochrome P450 Family 2 Subfamily C Member 9 (CYP2C9) small molecule antagonists: luciferase reporter qHTS assay (AID 1671198); also: nearly all actives have a fitted effect of over 50% in size; also: potency is read from the fitted curve at half-maximal effect; as to activity change, negative = inhibition: series mostly up to about 120 µM
Summary of the method: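 CYP2C9 activity was measured with a P450-Glo proluciferin substrate. Enzyme–substrate mix was held with compound for 10 min at room temperature, then NADPH regeneration solution was added for 1 h at 37C. Luciferin product was read as luminescence.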

[8] = molecular target: Nuclear receptor subfamily 1 group I member 2 (Rattus norvegicus) (UniProt Q9R1A7); experiment: Rat pregnane X receptor (rPXR) activation by small molecules, qHTS assay (AID 1346983); details: rPXR luciferase reporter cells, One-Glo luminescence, 24 h; max activation: stronger effect = higher value; also: nearly all actives have a fitted effect of over 20% in size
Summary of the method: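 Cell-based rPXR luciferase reporter assay, 2,000 cells per well, rested 5hr at 37 C before compound addition in DMSO, then 24 hr at 37 C. One-Glo reagent was added and luminescence read after 30 min at room temperature.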

[9] = molecular target: Nuclear receptor subfamily 1 group I member 2 (Homo sapiens) (UniProt O75469); experiment: CYP3A4 induction through human pregnane X receptor (PXR) by small molecules, qHTS assay (AID 1346984); also: nearly all actives have a fitted effect of over 40% in size
Summary of the method: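 Cells (DPX-2; HepG2 with PXR element plus CYP3A4-promoter luciferase) settled 5hr, then were treated 24hr at 37C. A 3hr, 3uM-final Luciferin-IPA step preceded luminescence measurement with One-Glo.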

[10] = molecular target: Nuclear receptor subfamily 1 group I member 2 (Homo sapiens) (UniProt O75469); experiment: Human pregnane X receptor (PXR) activation by small molecules, qHTS assay (AID 1346985); also: nearly all actives have a fitted effect of over 40% in size
Summary of the method: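 DPX-2 cells (HepG2 co-transfected with a PXR response element and a CYP3A4-promoter luciferase construct) were seeded at 2,000 per well, rested 5 hr at 37C, then exposed to DMSO-dissolved compounds for 24 hr. Activation was read as luciferase luminescence.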
% is scaled to controls: 0 for no effect and ±100 for the full control effect.

Nuclear receptor subfamily 1 group I member 2 (Homo sapiens), sequence (O75469 whole entry, looked up): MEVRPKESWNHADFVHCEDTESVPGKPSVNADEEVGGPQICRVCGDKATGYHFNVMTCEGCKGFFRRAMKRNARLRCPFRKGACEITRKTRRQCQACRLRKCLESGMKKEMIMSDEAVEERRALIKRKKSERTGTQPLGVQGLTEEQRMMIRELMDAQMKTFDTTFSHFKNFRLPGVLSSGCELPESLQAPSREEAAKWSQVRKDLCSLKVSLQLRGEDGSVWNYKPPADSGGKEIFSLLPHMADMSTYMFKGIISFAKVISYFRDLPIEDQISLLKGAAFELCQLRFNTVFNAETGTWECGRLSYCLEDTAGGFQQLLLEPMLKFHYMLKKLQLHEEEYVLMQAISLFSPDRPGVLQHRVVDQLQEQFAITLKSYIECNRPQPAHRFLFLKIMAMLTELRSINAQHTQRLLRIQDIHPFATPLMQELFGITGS
Cytochrome P450 2D6 (Homo sapiens), sequence (P10635 whole entry, looked up): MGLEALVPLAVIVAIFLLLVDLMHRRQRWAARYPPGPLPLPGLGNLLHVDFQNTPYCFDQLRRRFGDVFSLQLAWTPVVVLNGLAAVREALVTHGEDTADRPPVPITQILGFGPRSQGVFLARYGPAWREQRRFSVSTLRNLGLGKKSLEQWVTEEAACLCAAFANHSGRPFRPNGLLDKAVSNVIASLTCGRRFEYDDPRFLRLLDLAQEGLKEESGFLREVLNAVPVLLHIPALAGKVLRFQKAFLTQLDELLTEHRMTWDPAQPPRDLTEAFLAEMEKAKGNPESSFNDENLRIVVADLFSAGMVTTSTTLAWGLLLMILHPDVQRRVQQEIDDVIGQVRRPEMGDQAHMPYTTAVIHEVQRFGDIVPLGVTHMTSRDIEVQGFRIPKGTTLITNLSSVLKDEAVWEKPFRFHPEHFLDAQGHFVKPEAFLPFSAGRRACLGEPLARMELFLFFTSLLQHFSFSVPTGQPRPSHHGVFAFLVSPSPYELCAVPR
Cytochrome P450 2C9 (Homo sapiens), sequence (P11712 whole entry, looked up): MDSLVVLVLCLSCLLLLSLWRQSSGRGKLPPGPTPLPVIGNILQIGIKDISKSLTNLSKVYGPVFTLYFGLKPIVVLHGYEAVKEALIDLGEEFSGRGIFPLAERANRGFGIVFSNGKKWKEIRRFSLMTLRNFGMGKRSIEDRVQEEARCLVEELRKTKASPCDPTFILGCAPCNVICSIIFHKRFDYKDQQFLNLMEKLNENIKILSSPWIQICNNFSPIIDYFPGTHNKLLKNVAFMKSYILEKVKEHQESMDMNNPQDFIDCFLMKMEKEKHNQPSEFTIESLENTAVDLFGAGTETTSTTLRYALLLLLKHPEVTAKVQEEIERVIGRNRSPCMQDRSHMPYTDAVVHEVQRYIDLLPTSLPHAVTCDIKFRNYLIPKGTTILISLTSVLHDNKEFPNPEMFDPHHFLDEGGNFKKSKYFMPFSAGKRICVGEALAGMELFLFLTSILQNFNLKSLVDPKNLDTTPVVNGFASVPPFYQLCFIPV
Cytochrome P450 2C19 (Homo sapiens), sequence (P33261 whole entry, looked up): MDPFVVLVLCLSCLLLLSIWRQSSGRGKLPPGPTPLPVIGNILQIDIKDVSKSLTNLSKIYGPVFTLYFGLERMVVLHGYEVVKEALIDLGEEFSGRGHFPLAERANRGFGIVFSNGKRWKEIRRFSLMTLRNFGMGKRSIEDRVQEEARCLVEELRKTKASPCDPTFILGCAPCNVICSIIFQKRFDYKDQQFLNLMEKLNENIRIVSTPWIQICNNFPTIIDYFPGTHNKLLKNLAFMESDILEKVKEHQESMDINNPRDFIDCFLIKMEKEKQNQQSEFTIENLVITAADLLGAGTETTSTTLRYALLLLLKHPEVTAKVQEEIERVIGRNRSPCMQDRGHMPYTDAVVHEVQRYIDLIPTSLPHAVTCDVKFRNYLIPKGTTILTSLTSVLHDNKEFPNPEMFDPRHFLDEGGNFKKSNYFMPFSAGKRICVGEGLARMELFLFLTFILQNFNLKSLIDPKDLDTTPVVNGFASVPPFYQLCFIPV
Nuclear receptor subfamily 1 group I member 2 (Rattus norvegicus), sequence (Q9R1A7 whole entry, looked up): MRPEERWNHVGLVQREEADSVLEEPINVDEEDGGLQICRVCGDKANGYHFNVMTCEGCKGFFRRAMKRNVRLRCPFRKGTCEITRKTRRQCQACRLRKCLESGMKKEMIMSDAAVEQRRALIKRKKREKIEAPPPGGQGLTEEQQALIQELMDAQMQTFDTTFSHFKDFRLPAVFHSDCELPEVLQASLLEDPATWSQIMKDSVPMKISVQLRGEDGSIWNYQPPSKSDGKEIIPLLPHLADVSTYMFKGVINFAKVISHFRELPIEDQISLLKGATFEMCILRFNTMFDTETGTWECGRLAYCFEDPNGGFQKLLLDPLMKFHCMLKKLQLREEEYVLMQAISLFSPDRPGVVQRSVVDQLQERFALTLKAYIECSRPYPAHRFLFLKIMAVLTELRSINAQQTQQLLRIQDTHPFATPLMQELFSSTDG

CC(C)Cc1ccccc1
inactive: Potency [1] | Potency [2] | Potency [3] | Potency [4] | Potency [5] | Potency [6] | Potency [7]

C=C(C)C(=O)OCCC[Si](OC)(OC)OC
60.4 µM (active) and inactive: Potency [4]
62.6 µM (active) and inactive: Potency [5]
active: Potency [6] 22.2 µM | Potency [7] 15.7 µM
inactive: Potency [1] | Potency [2] | Potency [3]

OCCOCCOCCOCCO
inactive: Potency [1] | Potency [2] | Potency [3] | Potency [4] | Potency [5] | Potency [7]
40.8 µM (active) and inactive: Potency [6]

CS(=O)(=O)c1ccc([C@@H](O)[C@@H](CO)NC(=O)C(Cl)Cl)cc1
active: Potency [6] 28.6 µM and 17.4 µM
64.1 µM (active) and inactive: Potency [5]
inactive: Potency [1] | Potency [2] | Potency [3] | Potency [4] | max activation [8] -0.108% | outcome [9] | outcome [10] | Potency [7]

OC1CCCC1
30.6 µM (active) and inactive: Potency [4]
inactive: Potency [1] | Potency [2] | Potency [3] | Potency [5] | Potency [6] | Potency [7]

ClC1=C(Cl)C(Cl)(Cl)C(Cl)=C1Cl
inactive: Potency [1] | Potency [3] | Potency [4] | Potency [5] | Potency [6]
inactive and 68.6 µM (active): Potency [2]

CN(C)c1ccc(C(=N)c2ccc(N(C)C)cc2)cc1
inactive: Potency [2] | Potency [7]
active: Potency [1] 30.3 µM and 18.6 µM | Potency [3] 42.7 µM and 46.7 µM | Potency [4] 2.14 µM and 14.8 µM | Potency [5] 125 nM and 76.7 nM | Potency [6] 5.57 µM and 15.3 µM

Oc1ccc2ccccc2c1
inactive: Potency [1] | Potency [2] | Potency [3]

CCCCCC/C=C/CCCCCCCC(=O)O
inactive: Potency [1] | Potency [2] | Potency [3] | Potency [4] | Potency [5] | Potency [6] | Potency [7]

C[C@@H]1O[C@@H](OC[C@H]2O[C@@H](Oc3c(-c4ccc(O)c(O)c4)oc4cc(O)cc(O)c4c3=O)[C@H](O)[C@@H](O)[C@@H]2O)[C@H](O)[C@H](O)[C@H]1O
inactive: Potency [1] | Potency [2] | Potency [3] | Potency [4] | max activation [8] -1.22% | outcome [9] | outcome [10] | Potency [5] | Potency [6] | Potency [7]

Oc1ccc(OCc2ccccc2)cc1
active: Potency [4] 30 µM | Potency [6] 34.8 µM and 8.71 µM
inactive: Potency [1] | Potency [2] | Potency [3] | max activation [8] -0.536% | outcome [9]

OCC1CCCO1 (configuration not stated)
inactive: Potency [1] | Potency [2] | Potency [3] | Potency [4] | Potency [5]
40.7 µM (active) and inactive: Potency [6]

C[C@@H](O)[C@H]1C(=O)N2C(C(=O)O)=C(S[C@@H]3CN[C@H](C(=O)N(C)C)C3)[C@H](C)[C@H]12
17.4 µM (active) and inactive: Potency [5]
inactive: Potency [1] | Potency [2] | Potency [3] | Potency [4] | max activation [8] -2.7% | outcome [9] | outcome [10] | Potency [6]

Nc1cc(-c2ccncc2)c[nH]c1=O
active: Potency [5] 31.7 µM and 17.4 µM | Potency [6] 8.94 µM and 3.89 µM | Potency [7] 14.2 µM and 12.3 µM
inactive: Potency [1] | Potency [2] | Potency [3] | Potency [4] | max activation [8] -1.94% | outcome [9] | outcome [10]

CC1COc2ccccc2N1C(=O)C(Cl)Cl (configuration not stated)
15.9 µM (active) and inactive: Potency [5]
active: Potency [1] 27.3 µM and 30.6 µM | Potency [3] 61 µM and 27.3 µM | Potency [4] 61 µM and 54.4 µM | Potency [6] 7.09 µM and 6.32 µM | Potency [7] 15.9 µM and 28.2 µM
inactive: Potency [2]

O=[N+]([O-])c1cccc(Cl)c1
inactive: Potency [1] | Potency [2] | Potency [3] | Potency [4] | Potency [5] | Potency [6] | Potency [7]

OC[C@@H](O)[C@@H](O)[C@H](O)[C@@H](O)CO
inactive: Potency [1] | Potency [2] | Potency [3] | Potency [4] | Potency [5] | Potency [6] | Potency [7]

CC(C)(CO)COC(=O)C(C)(C)CO
inactive: Potency [1] | Potency [2] | Potency [3] | Potency [4] | Potency [5]
active: Potency [6] 8.94 µM and 39.9 µM

CC(=O)Nc1ccc(C(=O)O)cc1
inactive: Potency [1] | Potency [2] | Potency [3] | Potency [4] | max activation [8] -3.56% | outcome [9] | outcome [10] | Potency [5] | Potency [6] | Potency [7]

NS(=O)(=O)c1cc2c(cc1Cl)NC=NS2(=O)=O
inactive: Potency [1] | Potency [2] | Potency [3]

O=C(Cl)c1c(Cl)c(Cl)c(C(=O)Cl)c(Cl)c1Cl
inactive: Potency [1] | Potency [2] | Potency [3] | Potency [4] | Potency [6] | Potency [7]
active: Potency [5] 89.4 µM

O=C(Oc1ccccc1)c1ccc(O)cc1
inactive: Potency [1] | Potency [2] | Potency [3] | Potency [4] | Potency [5]
active: Potency [6] 40.2 µM and 22.4 µM | Potency [7] 11.3 µM and 25.2 µM

Cc1cc(O)cc(C)c1Cl
inactive: Potency [1] | Potency [2] | Potency [3] | Potency [4] | max activation [8] -1.35% | outcome [9] | outcome [10] | Potency [5] | Potency [6] | Potency [7]

O=Nc1ccc(O)cc1
47.4 µM (active) and inactive: Potency [1]
inactive: Potency [2] | Potency [3] | Potency [4]
active: Potency [5] 39 µM | Potency [6] 17.4 µM

CCC(C)C=O (configuration not stated)
39.9 µM (active) and inactive: Potency [6]
inactive: Potency [1] | Potency [2] | Potency [3] | Potency [4] | Potency [5] | Potency [7]

CN(CCOc1ccc(CC2SC(=O)NC2=O)cc1)c1ccccn1 (configuration not stated)
62.9 µM (active) and inactive: Potency [7]
54.2 µM (active) and inactive: Potency [4]
inactive: Potency [1] | Potency [2] | Potency [3] | max activation [8] -1.4% | outcome [10] | Potency [6]

CC(C)NCC(O)COc1cccc2ccccc12 (configuration not stated)
inactive: Potency [1] | Potency [2] | Potency [3]

NCCNCCNCCNCCN
inactive: Potency [1] | Potency [2] | Potency [3] | Potency [4] | max activation [8] -4.35% | outcome [9] | outcome [10] | activity change, negative = inhibition [5] -26.4% [at 10.5 µM] | activity change, negative = inhibition [6] 36.2% [at 10.5 µM] | activity change, negative = inhibition [7] 8.07% [at 10.5 µM]
active: Potency [5] 63 µM | Potency [6] 63 µM

C=C1C2CCC(C2)C1(C)C (configuration not stated)
inactive: Potency [1] | Potency [2] | Potency [3] | Potency [4] | Potency [5] | Potency [6] | Potency [7]

O=C1O[C@H](CO)[C@@H](O)[C@H](O)[C@H]1O
inactive: Potency [1] | Potency [2] | Potency [3] | Potency [4] | max activation [8] 1.43% | outcome [9] | outcome [10] | Potency [5] | Potency [6] | Potency [7]

OC[C@@H](O)[C@H](O)[C@H](O)[C@@H](O)CO
inactive: Potency [1] | Potency [2] | Potency [3] | Potency [4] | max activation [8] -0.0445% and -4.34% | outcome [9] | outcome [10] | Potency [5] | Potency [6] | Potency [7]

CCCCC(CC)COC(=O)/C=C\C(=O)OCC(CC)CCCC (configuration not stated)
48.5 µM (active) and inactive: Potency [4]
inactive: Potency [1] | Potency [2] | Potency [3] | Potency [5]
active: Potency [6] 39.9 µM and 71 µM | Potency [7] 39.9 µM

Oc1ccc2ccccc2c1N=Nc1ccccc1
inactive: Potency [2]
35.6 µM (active) and inactive: Potency [5]
active: Potency [1] 48.5 µM and 27.3 µM | Potency [3] 48.5 µM and 27.3 µM | Potency [4] 43.2 µM and 21.7 µM | Potency [6] 31.7 µM | Potency [7] 11.2 µM and 14.2 µM

Cc1ccc(C)c(C)c1
inactive: Potency [1] | Potency [2] | Potency [3] | Potency [4] | Potency [5] | Potency [6] | Potency [7]

CCCCCCCCCCCCN
active: Potency [5] 16 µM and 2.24 µM and 8.09 µM | Potency [6] 4.02 µM and 633 nM and 2.56 µM | Potency [7] 22.6 µM and 6.33 µM and 32.2 µM
inactive: Potency [2] | Potency [3] | Potency [4]
inactive and 30.6 µM (active): Potency [1]

CCCCNC(N)=O
inactive: Potency [1] | Potency [2] | Potency [3] | Potency [4] | Potency [5] | Potency [6] | Potency [7]

COCC(=O)O
inactive: Potency [1] | Potency [2] | Potency [3] | Potency [4] | Potency [5] | Potency [7]
73 µM (active) and inactive: Potency [6]
